Where “and” joins values, the source holds several entries; their conditions need not be identical. Equal entries are not always repeated. Some structures have more than one record in an assay (separate samples or runs), and their calls can disagree. Calls of active or inactive are those of the source. The calls were made as follows: active = hit-call score of the fitted dose curve at least 0.9, where 1 is the maximum; inactive = score below 0.9.
Key:
[1] = read-out: Interleukin-1 alpha (IL1a), IL1A (gene 3552); test: BSK_LPS_IL1a: BioMAP Diversity Plus: LPS Assay for Interleukin-1 alpha (IL1a) Biomarker Activity (AID 2283080); details: primary human HUVEC with PBMC; actives raise or lower the signal
How it was run: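 HUVEC/PBMC co-culture, LPS system; 24 h after dosing; IL-1a by ELISA; gain or loss of signal fitted bidirectionally vs DMSO baseline.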

[2] = read-out: Monocyte Chemoattractant Protein-1 (MCP1), CCL2 (gene 6347); test: BSK_LPS_MCP1: BioMAP Diversity Plus: LPS Assay for Monocyte Chemoattractant Protein-1 (MCP1) Biomarker Activity (AID 2283081); details: primary human HUVEC with PBMC; actives raise or lower the signal;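 as to AC50: secreted MCP-1 protein quantified by ELISA in culture supernatant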
How it was run: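 ELISA read-out of MCP-1 after 24 h chemical dosing of a human umbilical vein endothelial cell/peripheral blood mononuclear cell co-culture stimulated with LPS. Gain or loss of signal fitted relative to DMSO controls.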

[3] = BSK_LPS_PGE2: BioMAP Diversity Plus: LPS Assay for Prostaglandin E2 (PGE2) Biomarker Activity (AID 2283082); details: primary human HUVEC with PBMC; actives raise or lower the signal;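 as to AC50: secreted prostaglandin E2 measured by ELISA in LPS-stimulated co-culture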
How it was run: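 ELISA read-out of PGE2 from human umbilical vein endothelial cells co-cultured with peripheral blood mononuclear cells under LPS, 24 h post-dose. Gain or loss of signal scored relative to DMSO baseline.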

[4] = read-out: Macrophage colony-stimulating factor (MCSF), CSF1 (gene 1435); test: BSK_LPS_MCSF: BioMAP Diversity Plus: LPS Assay for Macrophage colony-stimulating factor (MCSF) Biomarker Activity (AID 2283083); details: primary human HUVEC with PBMC; actives raise or lower the signal
How it was run: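 HUVEC + PBMC co-culture (human primary), 24 h post-dose; M-CSF by ELISA; gain/loss of signal fitted bidirectionally vs DMSO baseline.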

[5] = read-out: Tissue Factor, F3 (gene 2152); test: BSK_LPS_TissueFactor: BioMAP Diversity Plus: LPS Assay for Tissue Factor Biomarker Activity (AID 2283084); details: primary human HUVEC with PBMC; actives raise or lower the signal
How it was run: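 HUVEC/PBMC co-culture, LPS-activated; CD142 ELISA read 24 h post-dose; bidirectional curve fit vs DMSO negative control.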

[6] = read-out: Tumor necrosis factor (Homo sapiens) (UniProt P01375); test: BSK_LPS_TNFa: BioMAP Diversity Plus: LPS Assay for Tumour Necrosis Factor alpha (TNFa) Biomarker Activity (AID 2283085); details: primary human HUVEC with PBMC; actives raise or lower the signal;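 as to AC50: TNFa protein level quantified by ELISA in the co-culture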
How it was run: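 HUVEC/PBMC co-culture, LPS-stimulated; 24 h post-dose; TNFa by ELISA; gain or loss of signal fitted bidirectionally vs DMSO baseline.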

[7] = read-out: Vascular cell adhesion molecule 1 (VCAM1), VCAM1 (gene 7412); test: BSK_LPS_VCAM1: BioMAP Diversity Plus: LPS Assay for Vascular cell adhesion molecule 1 (VCAM1) Biomarker Activity (AID 2283086); details: primary human HUVEC with PBMC; actives raise or lower the signal
How it was run: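 ELISA read-out of VCAM-1 at 24 h post-dosing in an LPS-driven HUVEC/PBMC primary human co-culture; gain or loss of signal fitted bidirectionally against DMSO baseline. Cytotoxicity tracked in parallel cultures by SRB total-protein staining.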

[8] = read-out: CD38, CD38 (gene 952); test: BSK_SAg_CD38: BioMAP Diversity Plus: SAg Assay for CD38 Biomarker Activity (AID 2283087); details: primary human HUVEC with PBMC; actives raise or lower the signal
How it was run: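 Measures CD38 on a human endothelial/PBMC co-culture driven by SEB and TSST-1, 24 h after compound exposure, using ELISA with fluorescence detection; DMSO defines baseline for bidirectional curve fitting.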

[9] = read-out: CD40, CD40 (gene 958); test: BSK_SAg_CD40: BioMAP Diversity Plus: SAg Assay for CD40 Biomarker Activity (AID 2283088); details: primary human HUVEC with PBMC; actives raise or lower the signal
How it was run: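 HUVEC/PBMC co-culture, 24 h post-dose; CD40 by ELISA, fluorescence intensity; bidirectional fit vs DMSO negative control.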

[10] = read-out: CD69, CD69 (gene 969); test: BSK_SAg_CD69: BioMAP Diversity Plus: SAg Assay for CD69 Biomarker Activity (AID 2283089); details: primary human HUVEC with PBMC; actives raise or lower the signal;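 as to AC50: cell surface CD69 protein quantified by ELISA with fluorescence detection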
How it was run: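 Endothelial/PBMC co-culture; chemical added; 24 h incubation; CD69 ELISA with fluorescence detection; bidirectional fit vs DMSO.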

[11] = read-out: Monocyte Chemoattractant Protein-1 (MCP1), CCL2 (gene 6347); test: BSK_SAg_MCP1: BioMAP Diversity Plus: SAg Assay for Monocyte Chemoattractant Protein-1 (MCP1) Biomarker Activity (AID 2283090); details: primary human HUVEC with PBMC; actives raise or lower the signal
How it was run: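 Values derive from bidirectional fitting of ELISA-measured MCP1 against DMSO controls. Readings were taken 24 h after dosing human vascular endothelial cells co-cultured with peripheral blood mononuclear cells under superantigen stimulation.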

[12] = read-out: E-selectin (Homo sapiens) (UniProt P16581); test: BSK_SAg_Eselectin: BioMAP Diversity Plus: SAg Assay for Eselectin Biomarker Activity (AID 2283091); details: primary human HUVEC with PBMC; actives raise or lower the signal
How it was run: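 E-selectin ELISA readout at 24 h post-dosing in human umbilical vein endothelial cell/PBMC co-culture; gain or loss of signal fitted relative to DMSO baseline.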

[13] = read-out: Monokine induced gamma interferon (MIG), CXCL9 (gene 4283); test: BSK_SAg_MIG: BioMAP Diversity Plus: SAg Assay for Monokine induced gamma interferon (MIG) Biomarker Activity (AID 2283092); details: primary human HUVEC with PBMC; actives raise or lower the signal
How it was run: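 Measures CXCL9 protein by ELISA in a human vascular primary-cell co-culture (umbilical vein endothelium with PBMC) 24 h after chemical addition. Activity is scored up or down from the DMSO control.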

[14] = BSK_SAg_Proliferation: Cell Proliferation Assessment in the BioMAP Diversity Plus: SAg Assay (AID 2283095); details: primary human HUVEC with PBMC;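 also: relative cell number as total protein by SRB absorbance in sub-confluent culture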
How it was run: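 HUVEC/PBMC co-culture, 96-well. TCA-fixed (10%), 0.1% SRB stain, A560 at 96 h. Protein content used as viability readout; bidirectional fitting vs DMSO control.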

[15] = BSK_SAg_SRB: Viability Assessment in the BioMAP Diversity Plus: SAg Assay (AID 2283096); details: primary human HUVEC with PBMC;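 also: cells read one day after compound addition; hits may be either gain or loss of signal compared with DMSO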
How it was run: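 This overt-cytotoxicity endpoint quantifies protein in human endothelial/PBMC co-cultures at 24 h using SRB absorbance (560 nm) after trichloroacetic acid fixation. Values reflect signal change from the DMSO negative control, fitted bidirectionally.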

[16] = read-out: Interleukin-8 (IL8), CXCL8 (gene 3576); test: BSK_SAg_IL8: BioMAP Diversity Plus: SAg Assay for Interleukin-8 (IL8) Biomarker Activity (AID 2283094); details: primary human HUVEC with PBMC; actives raise or lower the signal
How it was run: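 HUVEC/PBMC co-culture, 24 h post-dose; IL-8 by ELISA. Gain or loss of signal fitted bidirectionally vs DMSO baseline.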

[17] = BSK_SAg_PBMCCytotoxicity: PBMC Cytotoxicity Assessment in the BioMAP Diversity Plus: SAg Assay (AID 2283093); details: primary human HUVEC with PBMC;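 also: PBMC viability measured as Alamar Blue reduction fluorescence at 546/580 nm; fitted both ways against DMSO so a hit may be loss or gain of signal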;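 as to AC50: PBMC superantigen activated with SEB plus TSST-1 one hour after compound addition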
How it was run: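 Alamar Blue reduction (6 h, 546/580 nm) reports PBMC cytotoxicity after 90 h superantigen activation (SEB, TSST-1; 20 ng/mL final each) with 1 h compound pre-treatment. Gain or loss of signal fitted versus DMSO.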

Measured: AC50

Sequence of E-selectin (Homo sapiens) (P16581 whole entry, looked up): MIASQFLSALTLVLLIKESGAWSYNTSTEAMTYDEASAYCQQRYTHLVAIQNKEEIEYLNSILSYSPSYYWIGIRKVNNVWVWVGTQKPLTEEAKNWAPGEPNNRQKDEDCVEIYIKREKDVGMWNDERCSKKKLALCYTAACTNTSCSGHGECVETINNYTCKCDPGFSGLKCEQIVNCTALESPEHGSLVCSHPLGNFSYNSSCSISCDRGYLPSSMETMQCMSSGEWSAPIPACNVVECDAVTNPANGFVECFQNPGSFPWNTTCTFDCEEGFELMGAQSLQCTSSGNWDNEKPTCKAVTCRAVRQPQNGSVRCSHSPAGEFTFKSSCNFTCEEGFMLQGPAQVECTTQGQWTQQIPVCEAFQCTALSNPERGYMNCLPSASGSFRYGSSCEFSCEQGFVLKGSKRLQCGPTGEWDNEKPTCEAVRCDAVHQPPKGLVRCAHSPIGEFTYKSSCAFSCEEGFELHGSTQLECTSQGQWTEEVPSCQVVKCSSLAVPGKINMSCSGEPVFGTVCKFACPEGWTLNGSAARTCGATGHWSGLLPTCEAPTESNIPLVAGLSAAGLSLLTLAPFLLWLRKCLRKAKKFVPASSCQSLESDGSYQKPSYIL
Sequence of Tumor necrosis factor (Homo sapiens) (P01375 whole entry, looked up): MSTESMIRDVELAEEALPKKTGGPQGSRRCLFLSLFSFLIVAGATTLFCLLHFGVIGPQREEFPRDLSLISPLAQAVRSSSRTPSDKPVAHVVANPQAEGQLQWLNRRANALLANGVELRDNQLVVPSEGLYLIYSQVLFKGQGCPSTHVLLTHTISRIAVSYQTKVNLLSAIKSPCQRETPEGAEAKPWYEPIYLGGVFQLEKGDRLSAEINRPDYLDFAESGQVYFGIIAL

O=C(O)C(F)(OC(F)(F)C(F)(OC(F)(F)C(F)(F)C(F)(F)F)C(F)(F)F)C(F)(F)F (centres undefined)
not listed: [16] | [17]
inactive: all other assays above

C=CC(=O)OCC(F)(F)C(F)(F)C(F)(F)C(F)(F)COC(=O)C=C
active: [1] 20.2 µM and 21.2 µM | [2] 17.3 µM and 19.4 µM | [3] 8.08 µM | [4] 21.4 µM and 21.3 µM | [5] 36.4 µM and 34.8 µM | [6] 18.3 µM and 18.1 µM | [7] 16.6 µM and 16.4 µM | [8] 17.6 µM and 20.6 µM | [9] 13.1 µM and 15.1 µM | [10] 14.5 µM and 17.3 µM | [11] 27.9 µM and 25.1 µM | [12] 15.5 µM and 15.3 µM | [13] 20.6 µM and 20.9 µM | [16] 16.8 µM and 25 µM | [14] 8.2 µM and 8.47 µM | [15] 44.6 µM and 46.9 µM
inactive: [3]

FC(F)(F)C(F)(F)C(F)(F)C(F)(F)CCI
active: [17] 41.9 µM | [14] 30 µM
inactive: [1] | [2] | [3] | [4] | [5] | [6] | [7] | [8] | [9] | [10] | [11] | [12] | [13] | [17] | [16] | [15]

O=C(O)C(F)(F)C(F)(F)C(F)(F)C(F)(F)F
active: [4] 8.3 µM
inactive: [1] | [2] | [3] | [4] | [5] | [6] | [7] | [8] | [9] | [10] | [11] | [12] | [13] | [17] | [14] | [15]

FC(F)(I)C(F)(F)C(F)(F)C(F)(F)I
active: [10] 46.7 µM | [12] 44.1 µM | [17] 46.9 µM and 50.1 µM | [16] 30 µM | [14] 54.2 µM and 54.1 µM and 46.5 µM
inactive: [1] | [2] | [3] | [4] | [5] | [6] | [7] | [8] | [9] | [10] | [11] | [12] | [13] | [17] | [16] | [15]

O=C(O)C(F)(F)C(F)(F)C(F)(F)C(F)(F)C(F)(F)C(F)(F)C(F)(F)C(F)(F)Cl
inactive: [1] | [2] | [4] | [5] | [6] | [7] | [12] | [13] | [17] | [14]
active: [3] 21.9 µM and 22 µM | [4] 19.4 µM | [7] 30 µM | [8] 50.4 µM and 30 µM | [9] 38.2 µM and 45.9 µM | [10] 30 µM and 45 µM | [11] 45.9 µM and 50.4 µM | [14] 54.5 µM | [15] 48.1 µM and 45.1 µM

O=C(O)C(F)(F)C(F)(F)C(F)(F)C(F)(F)C(F)(F)C(F)(F)C(F)(F)C(F)(F)C(F)(F)C(F)(F)C(F)(F)C(F)(F)C(F)(F)F
active: [9] 869 nM
inactive: [1] | [2] | [3] | [4] | [5] | [6] | [7] | [8] | [9] | [10] | [11] | [12] | [13] | [17] | [16] | [14] | [15]

OCC(F)(F)C(F)(F)C(F)(F)C(F)F
not listed: [17]
inactive: all other assays above

CCCCCCC(C)OC(=O)CCCCC(=O)OC(C)CCCCCC (centres undefined)
active: [6] 25.3 µM
not listed: [17]
inactive: all other assays above

CS(C)(=O)=O
not listed: [16] | [17]
inactive: all other assays above

O=S(=O)(O)C(F)(F)C(F)(F)C(F)(F)C(F)(F)C(F)(F)C(F)(F)C(F)(F)F
inactive: all assays above

From PubChem BioAssay (EPA / NIEHS)
